PubChem BioAssay (NCI)
This is part of a sample that, as a whole, favours compounds with a hit. Of some 79,000 tested, about 15% had one in any assay. Active and inactive are the calls of the source. Rule as the data show it: active = growth inhibition above about 70%; inactive = the rest.

Columns and labels:
[1] = NCI Yeast Anticancer Drug Screen. Data for the rad52 strain (AID 147);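 also: 0% = growth of vehicle-treated control cultures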; details: S. cerevisiae rad52 mutant growth inhibition, stronger effect = higher value
Procedure, shortened: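 Here a repair-compromised yeast strain receives each compound; its growth is then quantified and normalised to vehicle-only controls.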

[2] = NCI Yeast Anticancer Drug Screen. Data for the wt1 strain (AID 149);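 also: 0% = growth of vehicle-treated wt1 cultures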; details: S. cerevisiae wt1 strain (SPY 50644) growth inhibition, stronger effect = higher value
Procedure, shortened: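 Readout: yeast growth inhibition, normalised to vehicle controls, in the wt1 strain exposed to test compounds.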

[3] = NCI Yeast Anticancer Drug Screen. Data for the rad50EPP+ strain (AID 151);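 also: 0% = growth of vehicle-treated control cultures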; details: S. cerevisiae rad50 mutant strain, stronger effect = higher value
Procedure, shortened: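 Read-out is yeast growth inhibition relative to vehicle; cells used were the rad50EPP+ strain.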

[4] = NCI Yeast Anticancer Drug Screen. Data for the mgt1 strain (AID 153); details: S. cerevisiae mgt1 mutant growth inhibition, stronger effect = higher value
Procedure, shortened: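 Measured: inhibition of mgt1 yeast growth by compound, normalized to vehicle-treated cultures.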

[5] = NCI Yeast Anticancer Drug Screen. Data for the rad50 strain (AID 155);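 also: 0% = growth of vehicle-only cultures of the same strain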; details: S. cerevisiae rad50 strain growth inhibition, stronger effect = higher value
Procedure, shortened: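 Compounds were tested on a yeast strain with an engineered DNA damage repair alteration; the reported value is growth inhibition normalised to vehicle treatment.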

[6] = NCI Yeast Anticancer Drug Screen. Data for the mec2-1 strain (AID 157); details: S. cerevisiae mec2-1 strain, stronger effect = higher value
Procedure, shortened: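 Using mec2-1 yeast: add compound, measure growth, express inhibition versus vehicle-treated cultures.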

[7] = NCI Yeast Anticancer Drug Screen. Data for the rad14 strain (AID 159);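 also: 0% = growth of vehicle-treated control cultures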; details: S. cerevisiae rad14 strain growth inhibition, stronger effect = higher value
Procedure, shortened: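 Compound-treated yeast with a defined DNA-repair lesion; growth inhibition normalised to vehicle-treated cultures.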

[8] = NCI Yeast Anticancer Drug Screen. Data for the sgs1 mgt1 strain (AID 161);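 also: 0% = growth of cultures given vehicle only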; details: S. cerevisiae sgs1 mgt1 strain, stronger effect = higher value
Procedure, shortened: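 Percent growth inhibition was derived by comparing compound-exposed mutant yeast with vehicle-exposed cultures. The strain carries alterations in DNA damage repair.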

[9] = NCI Yeast Anticancer Drug Screen. Data for the CLN2oe strain (AID 163);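 also: 0% = growth of vehicle-only control cultures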; details: S. cerevisiae CLN2oe strain, stronger effect = higher value
Procedure, shortened: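 Whole-cell yeast growth assay. A strain engineered for altered cell-cycle control received compound, and inhibition relative to vehicle-treated cultures was recorded.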

[10] = NCI Yeast Anticancer Drug Screen. Data for the cln2 rad14 strain (AID 165);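 also: 0% = growth equal to vehicle treated cultures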; details: S. cerevisiae cln2 rad14 strain, stronger effect = higher value
Procedure, shortened: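 Yeast strain cln2 rad14, bearing defects in cell cycle control and DNA repair, serves as the test system; values reflect growth inhibition compared with vehicle.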

[11] = NCI Yeast Anticancer Drug Screen. Data for the bub3 strain (AID 167); details: S. cerevisiae bub3 mutant strain, stronger effect = higher value
Procedure, shortened: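 Growth of a checkpoint-deficient yeast mutant is measured after compound exposure. Values represent inhibition relative to vehicle.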

[12] = NCI Yeast Anticancer Drug Screen. Data for the wt2 strain (AID 169);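 also: 0% = growth of vehicle-treated yeast cultures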; details: S. cerevisiae wt2 strain growth inhibition, stronger effect = higher value
Procedure, shortened: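 Treated yeast vs. vehicle-treated yeast: growth inhibition determined.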

[13] = NCI Yeast Anticancer Drug Screen. Data for the mlh1 strain (AID 171);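 also: 0% = growth of vehicle-treated control cultures of the same strain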; details: S. cerevisiae mlh1 strain growth inhibition, stronger effect = higher value
Procedure, shortened: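 A yeast strain with a defined genetic lesion serves as the test organism. Cultures receive compound or vehicle, and growth is measured.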

[14] = NCI Yeast Anticancer Drug Screen. Data for the sgs1 strain (AID 173);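 also: 0% = growth of vehicle-only control cultures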; details: S. cerevisiae sgs1 mutant, stronger effect = higher value
Procedure, shortened: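 A genetically defined yeast mutant is incubated with the test compound, and its growth is compared to that of the same strain given vehicle.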

[15] = NCI Yeast Anticancer Drug Screen. Data for the mlh1 rad18 strain (AID 175); details: S. cerevisiae mlh1 rad18 strain growth inhibition, stronger effect = higher value
Procedure, shortened: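 Steps: expose repair-defective yeast to compound; measure growth; express inhibition against vehicle-treated controls.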

[16] = NCI Yeast Anticancer Drug Screen. Data for the rad18 strain (AID 177); details: S. cerevisiae rad18 mutant growth inhibition, stronger effect = higher value
Procedure, shortened: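 Measured value is growth inhibition of a yeast strain bearing a DNA repair alteration, referenced to vehicle-treated cells.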

[17] = at 5.0 µM (retest, dose inferred, filed as 0.5)
[18] = at 50.0 µM (retest, dose inferred, filed as 5.0)

Measured: growth inhibition

CN1CCN(C(=O)c2cccc3cccc(C(=O)O)c23)CC1
active: [1]; at 100.0 µM 97% | [3]; at 100.0 µM 72% | [4]; at 100.0 µM 99% | [5]; [18] 84% | [5]; at 50.0 µM 85% | [5]; at 100.0 µM 99% | [6]; at 50.0 µM 97.7% | [6]; at 100.0 µM 99% | [7]; at 100.0 µM 98% | [8]; [18] 88% | [8]; at 50.0 µM 77.6% | [9]; at 100.0 µM 97% | [11]; [18] 89% | [11]; at 100.0 µM 97% | [12]; at 100.0 µM 98% | [13]; at 100.0 µM 100% | [14]; at 100.0 µM 100% | [15]; [18] 99% | [16]; at 100.0 µM 99%
inactive: [1]; at 1.2 µM 11% | [1]; at 3.7 µM 10% | [1]; at 11.0 µM 7% | [1]; at 33.0 µM 38% | [2]; at 1.2 µM 6% | [2]; at 3.7 µM 9% | [2]; at 11.0 µM 11% | [2]; at 33.0 µM 12% | [2]; at 100.0 µM 33% | [3]; at 1.2 µM 15% | [3]; at 3.7 µM 12% | [3]; at 11.0 µM 10% | [3]; at 33.0 µM 36% | [4]; at 1.2 µM 4% | [4]; at 3.7 µM 12% | [4]; at 11.0 µM 11% | [4]; at 33.0 µM 23% | [5]; at 1.2 µM 9% | [5]; at 3.7 µM 9% | [5]; [17] -12% | [5]; at 11.0 µM 8% | [5]; at 33.0 µM 61% | [6]; at 1.2 µM 10% | [6]; at 3.7 µM 12% | [6]; [17] -19% | [6]; at 11.0 µM 13% | [6]; at 33.0 µM 23% | [6]; [18] 1% | [7]; at 1.2 µM 12% | [7]; at 3.7 µM 11% | [7]; at 11.0 µM 14% | [7]; at 33.0 µM 32% | [8]; [17] -14% | [9]; at 1.2 µM 13% | [9]; at 3.7 µM 15% | [9]; at 11.0 µM 14% | [9]; at 33.0 µM 32% | [10]; [17] -10% | [10]; [18] 6% | [10]; at 50.0 µM 38.6% | [11]; at 1.2 µM 12% | [11]; at 3.7 µM 15% | [11]; [17] 25% | [11]; at 11.0 µM 16% | [11]; at 33.0 µM 33% | [11]; at 50.0 µM 51.8% | [12]; at 1.2 µM -6% | [12]; at 3.7 µM -4% | [12]; at 11.0 µM -7% | [12]; at 33.0 µM -8% | [13]; at 1.2 µM 8% | [13]; at 3.7 µM 9% | [13]; at 11.0 µM 10% | [13]; at 33.0 µM 29% | [14]; at 1.2 µM -14% | [14]; at 3.7 µM -21% | [14]; at 11.0 µM -13% | [14]; at 33.0 µM 16% | [15]; [17] -30% | [15]; at 50.0 µM 9.9% | [16]; at 1.2 µM 11% | [16]; at 3.7 µM 11% | [16]; at 11.0 µM 13% | [16]; at 33.0 µM 33%
